In all, about 39,000 sequences were measured (“fluorescence intensity (a.u.)”: median about 4,300, highest 2% from about 39,000 on). The list comes from a sample in which the highest values are over-represented; it also holds similar and randomly drawn sequences.

The target in this assay is T1, OsSMF1 (Oryza sativa, UniProt Q6ZLB0 1-436).
T1 sequence: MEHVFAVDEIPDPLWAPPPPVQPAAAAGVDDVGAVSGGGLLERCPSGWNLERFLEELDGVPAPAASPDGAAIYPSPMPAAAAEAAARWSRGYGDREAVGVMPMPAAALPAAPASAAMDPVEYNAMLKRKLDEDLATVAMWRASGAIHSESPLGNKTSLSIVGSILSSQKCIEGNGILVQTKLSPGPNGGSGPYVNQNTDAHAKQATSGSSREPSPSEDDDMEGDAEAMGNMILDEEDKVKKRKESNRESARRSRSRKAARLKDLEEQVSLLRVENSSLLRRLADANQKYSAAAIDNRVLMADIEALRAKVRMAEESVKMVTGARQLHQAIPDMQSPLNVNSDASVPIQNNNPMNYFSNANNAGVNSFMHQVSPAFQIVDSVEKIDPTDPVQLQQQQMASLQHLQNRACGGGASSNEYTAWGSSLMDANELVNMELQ
Description: protein-binding microarray (RPBM); PBS, 2% BSA, 51.3 ng/ul salmon testes DNA, 50 uM zinc acetate, 200 nM TF, 25 C, 1 h; high values mean tight binding. Particulars: protein: recombinant; tags: N-terminal polyhistidine and DsRed monomer fusion (pET32a); chain copies: 2; label: CyDye5-dUTP incorporated in the synthesized complementary strand; 3' TTTTT single-stranded linker to array surface; dsDNA, one strand shown. Summed up:
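In PBS with 2% BSA, salmon testes DNA and 50 µM zinc acetate, 200 nM protein was incubated on a custom Agilent array at 25 °C for 1 h and then washed off. The array had been made double-stranded by primer extension with Cy5-dUTP and blocked with 2% BSA. The proteins were transcription factors fused N-terminally to polyhistidine and DsRed, expressed in E. coli BL21-CodonPlus and purified on Ni–NTA. The binding signal is per-feature fluorescence intensity (arbitrary units) from an Axon 4000B scanner.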
Take “GCTTCGTGGGCCTCTCACTTGAGTCACTGGCACTCCATTCCGGAGTCACCTAGTGCAG”: the binding signal was 3570 fluorescence intensity (a.u.).

For “TGGATAAGGATGTGTGAGACGTGTGATCTTTACTTGTTGGCGGAGTCACCTAGTGCAG”, the binding signal is 3980 fluorescence intensity (a.u.).

“TCCACCACACGTGTCTATATCGCTTCCTTCCATTCCATCACGGAGTCACCTAGTGCAG”: the binding signal was 7170 fluorescence intensity (a.u.).

For “CCGTCGTGCTGGGTGTGGCGCCGGAGAAGAAGGCGCAGCACGGAGTCACCTAGTGCAG”, the binding signal is 41700 fluorescence intensity (a.u.).

As to “GTGTGGTTTTGCTGATGTGGCGCTGACGTGGCGATATTGACGGAGTCACCTAGTGCAG”, the binding signal was 48500 fluorescence intensity (a.u.).

As for “AGGAGGTAGGATAGTTCCCTCCGTAATGGATCGAGGATGTCGGAGTCACCTAGTGCAG”, the binding signal is 42000 fluorescence intensity (a.u.).

In the case of “TTAAAACGCATCAAGATTATAAGAGCCAAGAGAAATTGCACGGAGTCACCTAGTGCAG”, the binding signal was 3520 fluorescence intensity (a.u.).

Take “CTCTGCTCTCAAATGCTCTGTGTGCGATCAGGTATTCATGCGGAGTCACCTAGTGCAG”: the binding signal is 3270 fluorescence intensity (a.u.).

As for “TCTTCCTCAAAGTAAAATAGAAGCTAGGGCTAAGAGCCCACGGAGTCACCTAGTGCAG”, the binding signal was 65100 fluorescence intensity (a.u.).

Turning to “TTCTCCTCGGCCTCCATGTGCACGTCCATGTGGCGCATGGCGGAGTCACCTAGTGCAG”, the binding signal was 4220 fluorescence intensity (a.u.).

In the case of “TCGCCACCGCCACGTCATCTCCCCACCCTCCTCCTCTTCCCGGAGTCACCTAGTGCAG”, the binding signal was 44700 fluorescence intensity (a.u.).

Consider “CTCCTTGGCCCGTTTGGTCTCTGTGTGGGTTGGTAAAGACCGGAGTCACCTAGTGCAG”, for which the binding signal is 3330 fluorescence intensity (a.u.).

Turning to “CATGGTGATGATGGCGGCGGGCGTCCGTCAGCGCCCGCACCGGAGTCACCTAGTGCAG”, the binding signal is 5860 fluorescence intensity (a.u.).

With “ATCTGCTTTGTGAGGCACATGAAGCTGGAGATATCTGTCACGGAGTCACCTAGTGCAG”, the binding signal is 4740 fluorescence intensity (a.u.).

“CTTGCATTCCTTTTCTTCTCCTGAACTATATAAACACACTCGGAGTCACCTAGTGCAG”: the binding signal is 3290 fluorescence intensity (a.u.).

Consider “GCCCACAAGCGCTCGGCTCGAAACGCCACGTCACCACGCTCGGAGTCACCTAGTGCAG”, for which the binding signal was 43800 fluorescence intensity (a.u.).

With “TTCTTCCTATATAAGCACAACACACGTCCTTACTTGTGTGCGGAGTCACCTAGTGCAG”, the binding signal is 5410 fluorescence intensity (a.u.).

As to “GCCGGCGACGCTGCCGCCGTCACCACTACCGCTGCCGCGGCGGAGTCACCTAGTGCAG”, the binding signal is 4140 fluorescence intensity (a.u.).

With “GGGGCCACATCGTCAGTGAAACGGACGGGTATAGGGTTAGCGGAGTCACCTAGTGCAG”, the binding signal was 3270 fluorescence intensity (a.u.).

“CCTTCTTAACAGTCTGTGAAGCTCTGCCATCTCACCGTCTCGGAGTCACCTAGTGCAG”: the binding signal is 3820 fluorescence intensity (a.u.).

For the sequence “CGTGCATCCGCTTGTGCTGCCACTTCGACAGCCCGCCCGGCGGAGTCACCTAGTGCAG”, the binding signal was 3570 fluorescence intensity (a.u.).

Turning to “TCTCCACTTCAGAGACGGTCCCACCTGTCATCCGCTCATACGGAGTCACCTAGTGCAG”, the binding signal is 4680 fluorescence intensity (a.u.).

In the case of “TACTGCCACGTAGGCGCCACGTCAGCGAAACCGCCCTCCACGGAGTCACCTAGTGCAG”, the binding signal was 58100 fluorescence intensity (a.u.).

For “AAACATTATTAAATAGGTGTATGAATGACAGTCATACTTGCGGAGTCACCTAGTGCAG”, the binding signal is 3490 fluorescence intensity (a.u.).

On to “GAATTACAAGGATGGTAAGGTTTGGTCTTTCAAAGTCTTACGGAGTCACCTAGTGCAG”, for which the binding signal was 40100 fluorescence intensity (a.u.).

On to “TATAGCAAAGAAAAGTAAAATAAGAGGCATGAGCTCACGCCGGAGTCACCTAGTGCAG”, for which the binding signal was 37800 fluorescence intensity (a.u.).

For the sequence “GGGACGAGAGGAGCAACGCGCGGGCGCCGGCTGGCAAGAGCGGAGTCACCTAGTGCAG”, the binding signal was 3960 fluorescence intensity (a.u.).

On to “GACACTTACAAGCACTGCGGCGTTACCATTTTATGGAACTCGGAGTCACCTAGTGCAG”, for which the binding signal is 3220 fluorescence intensity (a.u.).

With “ATCGGCAAACGCGTTCCACCAAAACCCTCCACGTCAGCATCGGAGTCACCTAGTGCAG”, the binding signal was 29800 fluorescence intensity (a.u.).

On to “TCGTCGCACGACCAGACCAGCAGCACCAACTCCCTTTCTGCGGAGTCACCTAGTGCAG”, for which the binding signal was 3160 fluorescence intensity (a.u.).

For “GCTGGCTGGATTGCCACGTGTATGTCACGTAGGATAAAACCGGAGTCACCTAGTGCAG”, the binding signal is 14300 fluorescence intensity (a.u.).

Regarding “AGACACAGCACACCCACTCACTCTGCTCACTCTCCCATACCGGAGTCACCTAGTGCAG”, the binding signal was 39100 fluorescence intensity (a.u.).

As to “ACCTGCCCAACCCCAACCCCAACCCTCTCCTCTCCGCCCACGGAGTCACCTAGTGCAG”, the binding signal is 3710 fluorescence intensity (a.u.).

“AGTTCTACTTGAGTTATGTAATGAATCACAATGCCTTCATCGGAGTCACCTAGTGCAG”: the binding signal was 53400 fluorescence intensity (a.u.).

As for “ATGACGTGACATTGACGTGGCGCTTACGTGGCAATTCGACCGGAGTCACCTAGTGCAG”, the binding signal is 25600 fluorescence intensity (a.u.).

Regarding “CCGAAGGAGTACGTGCCAAGTCGGCCCATCAGGCCCACGTCGGAGTCACCTAGTGCAG”, the binding signal was 4010 fluorescence intensity (a.u.).

Take “AACAATAACAAGATTAAAATAAACTTCACACGTTGTAATGCGGAGTCACCTAGTGCAG”: the binding signal was 3160 fluorescence intensity (a.u.).

Consider “CGGCTTCCCGACGGTGGCGGCGCACGTGGGCGAGGCTGAGCGGAGTCACCTAGTGCAG”, for which the binding signal was 3800 fluorescence intensity (a.u.).

In the case of “ATTCTGTCTCCTTTGCCTGTCGTCACGCTGTCATCACGCTCGGAGTCACCTAGTGCAG”, the binding signal is 4480 fluorescence intensity (a.u.).

In the case of “CGCAGCACGCACGCACGCAGACACGCCCACGCGTTGCGGCCGGAGTCACCTAGTGCAG”, the binding signal was 3550 fluorescence intensity (a.u.).

For the sequence “CCGGTCGTCCGTCAGCATCCTCTCTTCCGTTGGTCATCCTCGGAGTCACCTAGTGCAG”, the binding signal is 4550 fluorescence intensity (a.u.).

In the case of “ACCTCTTGCTGCTGCTCATTCTGATGTCATTCAAAGAGATCGGAGTCACCTAGTGCAG”, the binding signal is 4480 fluorescence intensity (a.u.).

For “GCTGGTAAAGCGGTGCGCCGGTGCCGCCACGTCCTCGCACCGGAGTCACCTAGTGCAG”, the binding signal is 15100 fluorescence intensity (a.u.).

In the case of “CAGATCGGCAGACCAGACCACGTGTACACCCAACACGAGGCGGAGTCACCTAGTGCAG”, the binding signal was 8390 fluorescence intensity (a.u.).

As to “ACGGTCACGGTCCGGCCGCTCTACACGTACGTAGTACGTGCGGAGTCACCTAGTGCAG”, the binding signal was 25100 fluorescence intensity (a.u.).

Regarding “AATAACCACGTATATATAACTTCTAACCCTAGTTAACAACCGGAGTCACCTAGTGCAG”, the binding signal is 3310 fluorescence intensity (a.u.).

Regarding “GGAATAAATTATTTATCATTGGACCTACATGTCATGGACACGGAGTCACCTAGTGCAG”, the binding signal was 3950 fluorescence intensity (a.u.).

Regarding “CTGCCTCCTGTTCGCGCTCCACGCCACCACTGCCGACGAGCGGAGTCACCTAGTGCAG”, the binding signal was 4300 fluorescence intensity (a.u.).

As for “TTAACGTGTACCACTACATGCATGCAGTGACGACAGTCAGCGGAGTCACCTAGTGCAG”, the binding signal is 3150 fluorescence intensity (a.u.).

For the sequence “CGTGCGACCCAGATCTCGCCACGTATGCGCGCGGATCGGCCGGAGTCACCTAGTGCAG”, the binding signal was 10800 fluorescence intensity (a.u.).

“CACGATTGCTCGGTGAGCACTGAGCAGTGACCTCATTCGGCGGAGTCACCTAGTGCAG”: the binding signal was 3820 fluorescence intensity (a.u.).

For the sequence “GCAGGCGTCGGTTTCGCGGCTGGCAGCGGCGGCTCGCTCACGGAGTCACCTAGTGCAG”, the binding signal is 3200 fluorescence intensity (a.u.).

With “GGATATGTATAACAATGTGGGTCAGCAATATTGAACTATGCGGAGTCACCTAGTGCAG”, the binding signal is 3650 fluorescence intensity (a.u.).

“TTAGTATGTGATTAATTTAGTATTAATTATTTAACTATAACGGAGTCACCTAGTGCAG”: the binding signal was 31900 fluorescence intensity (a.u.).

For the sequence “TGCAGTATCTGCCGTTCGTATCGCTGCGTTGAATCTTCCACGGAGTCACCTAGTGCAG”, the binding signal is 47100 fluorescence intensity (a.u.).

With “CACTGCCCATTCGCCACGTCCCCTAACGCTCCAGGTTTATCGGAGTCACCTAGTGCAG”, the binding signal was 11800 fluorescence intensity (a.u.).

On to “ATATGTGGGTCTCATGCTGACTCATCCGCCACGTCAGATACGGAGTCACCTAGTGCAG”, for which the binding signal is 42600 fluorescence intensity (a.u.).

In the case of “CTTGTCTAGTCCAGGACAACTGGGATGATTGAGCACCAGTCGGAGTCACCTAGTGCAG”, the binding signal was 3170 fluorescence intensity (a.u.).
